# Data reported in PMC7819943, “Rice protein-binding microarrays: a tool to detect cis-acting elements near promoter regions in rice”.
# The full ranking holds about 35,000 sequences; the median of “fluorescence intensity (a.u.)” is about 10,000, and the highest 2% start at about 52,000. The sample as a whole holds a higher share of the highest values than the screen did.
# Target: T1, OsWOX13 (Oryza sativa, UniProt Q5QMM3 1-267)
# T1 sequence: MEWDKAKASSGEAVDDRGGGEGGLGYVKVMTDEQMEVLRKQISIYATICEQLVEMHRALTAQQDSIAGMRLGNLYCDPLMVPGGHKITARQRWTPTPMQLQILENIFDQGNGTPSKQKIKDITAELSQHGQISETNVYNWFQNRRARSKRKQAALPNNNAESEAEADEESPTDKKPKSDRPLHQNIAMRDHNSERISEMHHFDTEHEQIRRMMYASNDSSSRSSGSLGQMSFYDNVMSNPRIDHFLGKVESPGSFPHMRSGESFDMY
# Assay: protein-binding microarray (RPBM); PBS, 2% BSA, 51.3 ng/ul salmon testes DNA, 50 uM zinc acetate, 200 nM TF, 25 C, 1 h; high values mean tight binding
# Settings: protein: recombinant; tags: N-terminal polyhistidine and DsRed monomer fusion (pET32a); label: CyDye5-dUTP incorporated in the synthesized complementary strand; 3' TTTTT single-stranded linker to array surface; dsDNA, one strand shown
# How it was run: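 Per-feature fluorescence intensity (arbitrary units), read on an Axon 4000B scanner, is the binding signal. Transcription factors carrying an N-terminal polyhistidine tag and DsRed fusion were expressed in E. coli BL21-CodonPlus and purified on Ni–NTA. A custom Agilent array, made double-stranded by primer extension with Cy5-dUTP and blocked with 2% BSA, was incubated with 200 nM protein in PBS, 2% BSA, salmon testes DNA and 50 µM zinc acetate at 25 °C for 1 h and then washed.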
row,Sequence,binding signal
1,TAAACCAATTACAATGATTATTTTCAACCGACCACCGATTCGGAGTCACCTAGTGCAG,23300 fluorescence intensity (a.u.)
2,CTGCTGCTTGATTATTTGGGTTCAACTGGCAAGAACTATGCGGAGTCACCTAGTGCAG,8890 fluorescence intensity (a.u.)
3,CGTCCGTCATTGATTATGCCAGATCATAGCTGTACGTCGTCGGAGTCACCTAGTGCAG,21300 fluorescence intensity (a.u.)
4,CCTAATTGCGTCATGATTTGACAATGTAGTGCTACAGTAACGGAGTCACCTAGTGCAG,50800 fluorescence intensity (a.u.)
5,TAAATTTGATTCCATTTCCGTTGCCTGTTCATTTCGTCGACGGAGTCACCTAGTGCAG,6090 fluorescence intensity (a.u.)
6,ATAATAATTGATAGGTAACCATGATTATCGATAAAACCATCGGAGTCACCTAGTGCAG,59000 fluorescence intensity (a.u.)
7,AAATTGTATTCCTAATTGGACTCTCTTTTCCTTTTCTAATCGGAGTCACCTAGTGCAG,3430 fluorescence intensity (a.u.)
8,ATATTGATGTTAATGAATCTAAATAGATATATATGTCTAGCGGAGTCACCTAGTGCAG,5520 fluorescence intensity (a.u.)
9,CGAATTAACTAGATCATATTACTCTTTCATGCAATAAACACGGAGTCACCTAGTGCAG,4320 fluorescence intensity (a.u.)
10,TGATTTAATTAATTAATTAATGGCCTTGTTATTGGATGCTCGGAGTCACCTAGTGCAG,47100 fluorescence intensity (a.u.)
11,TTGACCAATCAATTACTCACTGGTACGGAAAACACTATAGCGGAGTCACCTAGTGCAG,23300 fluorescence intensity (a.u.)
12,AATTAATTAATTAGCAATGCAGCATCGTCGATCATTGACCCGGAGTCACCTAGTGCAG,62500 fluorescence intensity (a.u.)
13,TATGATTGATTGGAGGGATCAATTAATTACTCATTCTCCACGGAGTCACCTAGTGCAG,64700 fluorescence intensity (a.u.)
14,GTAAATTGGCATTGGTTTGATTTATGTTTGCAATGCAGCGCGGAGTCACCTAGTGCAG,58200 fluorescence intensity (a.u.)
15,TCTGACCTGTATACTAATTTATGACCATATACTTAATCAACGGAGTCACCTAGTGCAG,5380 fluorescence intensity (a.u.)
16,GACAAATTATGGCATTTTAAAATCCAAAATATGGAAAGGGCGGAGTCACCTAGTGCAG,14600 fluorescence intensity (a.u.)
17,AGACTTAATTGTAACTGTGTACTACTACGAGCTTAATCAGCGGAGTCACCTAGTGCAG,28400 fluorescence intensity (a.u.)
18,CCTAAATTATTCTAAAATTAAAATGTTAATGGGGAAGTATCGGAGTCACCTAGTGCAG,19900 fluorescence intensity (a.u.)
19,GAGGGAGTACTAATTATTTAATTTGATGATTATAATACTTCGGAGTCACCTAGTGCAG,17900 fluorescence intensity (a.u.)
20,TACTAATGATTTTATGTAGAACATCATCACATATCTTATACGGAGTCACCTAGTGCAG,15800 fluorescence intensity (a.u.)
21,TGATTAATTAGCGAGAGTAATTAATTAATTATAGCCTGCGCGGAGTCACCTAGTGCAG,61600 fluorescence intensity (a.u.)
22,ATTGCAGATTGATTTATCTCGTCAAGATTGATGAGCATGCCGGAGTCACCTAGTGCAG,63500 fluorescence intensity (a.u.)
23,CATGATAGATCAGGCAGAGAGCAGATCAGAGCAAGCATGTCGGAGTCACCTAGTGCAG,11800 fluorescence intensity (a.u.)
24,TCTCTTCCTTGCTGTGGTGGCGGCGGGCGGGAGGGCGGCGCGGAGTCACCTAGTGCAG,12700 fluorescence intensity (a.u.)
25,CAAATTTAAATTTGAATTATATCCGATTTAAATTTGAATTCGGAGTCACCTAGTGCAG,21800 fluorescence intensity (a.u.)
26,TCTACTAATTTAAAGTTGCAGTGTTCCTCCTCCCTCCTACCGGAGTCACCTAGTGCAG,10700 fluorescence intensity (a.u.)
27,TTGCTATTTGTTGGTTTGATTTATTGCTACTGCAACAGATCGGAGTCACCTAGTGCAG,3880 fluorescence intensity (a.u.)

row,Sequence,binding signal
1,AAAGTAATTAGTGTTTTCTTGATTAGTCTTTTCCTTGTATCGGAGTCACCTAGTGCAG,42700 fluorescence intensity (a.u.)
2,AAACTGATTGACGGTTTTCTTTCTAAAACTGATTTTCAGGCGGAGTCACCTAGTGCAG,43200 fluorescence intensity (a.u.)
3,TGAGTGATGACAGTAAGTAACTGAATCTGCTGAGTTCTGACGGAGTCACCTAGTGCAG,6590 fluorescence intensity (a.u.)
4,GCCCACTCATAATTTCTCCCTTGATTTGTAAAGAAATAAGCGGAGTCACCTAGTGCAG,16000 fluorescence intensity (a.u.)
5,ACAGAGAGAGGTAGGTGATTGATAATAAGAAAGAAGGGAACGGAGTCACCTAGTGCAG,13000 fluorescence intensity (a.u.)
6,TTGCATGTTTGTGGATTGATACATTAGATATTGATCTATCCGGAGTCACCTAGTGCAG,3540 fluorescence intensity (a.u.)
7,GGGATTGGTTGAGAAAATAAAACAGATATATAAGTTTATCCGGAGTCACCTAGTGCAG,3160 fluorescence intensity (a.u.)
8,GCTTACAATTAATGATTACCTTTTCATAAAGATTATTATTCGGAGTCACCTAGTGCAG,12400 fluorescence intensity (a.u.)
9,AAATTTATAATTTTACAATAAATTTGATATTAAATTTGTACGGAGTCACCTAGTGCAG,12300 fluorescence intensity (a.u.)
10,AGTAATAAATTGATTGTATGTTATCTGGTGGTCTGAAACTCGGAGTCACCTAGTGCAG,57400 fluorescence intensity (a.u.)
11,AAGTGATTGAAATTTAATTCATGATCCTAAACCATACAACCGGAGTCACCTAGTGCAG,53200 fluorescence intensity (a.u.)
12,GTACCAATTTAATTTATGTATCAATAAGAACATATCATGTCGGAGTCACCTAGTGCAG,22800 fluorescence intensity (a.u.)
13,CGCTTGATCTGGGGTGGGGTCGCGAGTGGTGGAGGAGGTGCGGAGTCACCTAGTGCAG,3600 fluorescence intensity (a.u.)
14,TTTATTTAATTGATTCGATGAACTTTGTGCCATTAAAATTCGGAGTCACCTAGTGCAG,35000 fluorescence intensity (a.u.)
15,GATCGATTTGGTTTTGTTGATTTGATCTGGCCGGACAAGGCGGAGTCACCTAGTGCAG,3980 fluorescence intensity (a.u.)
16,GCTGTTTGATCCATAATTTATCCGCGCGTCGTCACTCCGACGGAGTCACCTAGTGCAG,5840 fluorescence intensity (a.u.)
17,AATTAATCAGCCAATCACAATCTCTCAAACTACACGGACTCGGAGTCACCTAGTGCAG,35500 fluorescence intensity (a.u.)
18,AGTTTTCTGTTCAATGATTTGGTTGAATCAAATTGTTCCTCGGAGTCACCTAGTGCAG,4400 fluorescence intensity (a.u.)
19,CCTCCTGTTAACTCGTATCACCTCCCTCCCTCACTGAACCCGGAGTCACCTAGTGCAG,7850 fluorescence intensity (a.u.)
20,TATAATTTAAATTTAACTAAATTAATGGTATTACAGATGTCGGAGTCACCTAGTGCAG,58500 fluorescence intensity (a.u.)
21,TATAAAATTGATGGTTGGAATTATAAATATTTCGATTGAACGGAGTCACCTAGTGCAG,9830 fluorescence intensity (a.u.)
22,ATATAAATATTAGTAATCAATTGAGGGAACATTTGATTTGCGGAGTCACCTAGTGCAG,11300 fluorescence intensity (a.u.)
23,ATTTAGACAGGTTCCAACCTCCTTGATAACAGTTAAAACCCGGAGTCACCTAGTGCAG,7950 fluorescence intensity (a.u.)
24,TACGTGTGTTGATTTCCGTGACATATGCATAAATTTCTTTCGGAGTCACCTAGTGCAG,3870 fluorescence intensity (a.u.)
25,AGAAAATTAATGTTCAACAAACTCGTCACAAATTAAGTTTCGGAGTCACCTAGTGCAG,13600 fluorescence intensity (a.u.)
26,GACTGGGAGGATGAGGGGTGGGTGGGTGTGGCTGCTTCTGCGGAGTCACCTAGTGCAG,4110 fluorescence intensity (a.u.)
27,GATTATAAATTACAAGTGTTAATTTGATGAATTTTGTTATCGGAGTCACCTAGTGCAG,19500 fluorescence intensity (a.u.)
